Bioassay records (PubChem BioAssay)
Compounds with a hit are over-represented: about 13% of the library has one in this group of screens.
HADH2 inh: qHTS Assay for Inhibitors of HADH2 (Hydroxyacyl-Coenzyme A Dehydrogenase, Type II); recombinant HADH2, NADH fluorescence, beta-hydroxybutyryl-CoA; Potency, µM (top dose mostly 57.1 µM), without a hit: at the highest dose activity change, negative = inhibition, actives largely listed as inhibitors; actives 3.4% (n = 73,000); AID 886, 2007; further: potency means the concentration at half of the fitted maximal effect; on the % scale 0 is the no-effect control and ±100 the full control effect; nearly all actives have a fitted effect of over 60% in size
Target sequence (Q99714 whole entry, looked up, one chain of several): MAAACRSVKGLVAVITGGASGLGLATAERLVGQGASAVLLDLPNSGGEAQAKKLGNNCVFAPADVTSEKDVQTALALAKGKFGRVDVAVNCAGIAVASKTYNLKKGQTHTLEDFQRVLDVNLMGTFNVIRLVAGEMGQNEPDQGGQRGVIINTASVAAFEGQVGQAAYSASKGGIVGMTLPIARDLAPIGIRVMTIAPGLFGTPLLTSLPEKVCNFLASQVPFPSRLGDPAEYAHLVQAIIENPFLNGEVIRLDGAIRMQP
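E. coli-expressed His-tagged HADH2 tested at 20 nM in alkaline Tris buffer (pH 9.0); oxidation of 90 uM beta-hydroxybutyryl-CoA with 1 mM NAD+ tracked fluorimetrically for 4 min.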
4-MU autofl: qHTS Assay for Spectroscopic Profiling in 4-MU Spectral Region | compound autofluorescence, 340/450 nm, 4-MU equivalents; active compounds read high | max dye-equivalent concentration, M | actives 11% (n = 59,000); in the data active means max dye-equivalent concentration above about 10 nM; inconclusive means mostly about 1.1 nM to 9.6 nM
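Compounds in 100 mM Tris, pH 8.0, sat 15 min at room temperature before fluorescence was read at 340 nm excitation/450 nm emission; a per-plate six-point 4-MU standard curve converted signals to dye-equivalent concentration at each compound concentration.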
AID923: qHTS Assay for Allosteric/Competitive Inhibitors of Caspase-1: Spectroscopic Profiling in AFC Spectral Region. actives 1.1% (n = 75,000). compound fluorescence, AFC spectral region (405/520 nm). Potency, µM (series often up to 57.5 µM), for the others: top-dose fluorescence increase, actives largely listed as activators; further: potency means the concentration at half of the fitted maximal effect; 0% is about no effect
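Baseline compound fluorescence (AFC region, 405 nm ex/520 nm em) taken from the intercept of kinetic reads with 50 nM caspase-1 and 5 uM Ac-WEHD-AFC; normalized to an on-plate AFC standard curve; compounds titrated up to 57 uM.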
A350 autofl: qHTS Assay for Spectroscopic Profiling in A350 Spectral Region. Compound autofluorescence, 340/450 nm, Alexa 350 dye-equivalents; active compounds read high. max dye-equivalent concentration, M. actives 11% (n = 59,000); in the data active means max dye-equivalent concentration above about 10 nM; inconclusive means mostly about 1.1 nM to 9.6 nM
Bst PK mod: Pyruvate Kinase; purified pyruvate kinase, luminescence ATP production; ribose 5-phosphate activator present at AC10; Potency, µM; actives 1.2% (n = 51,000); in the data active means potency below about 11 µM; inconclusive means mostly about 12 µM to 25 µM;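 the screen sought inhibitors and activators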;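 further: potency means the concentration at half of the fitted maximal effect; scaled between full activation by ribose 5 phosphate and full inhibition by luteolin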
HSD17B inhib: qHTS Assay for Inhibitors of HSD17B4, hydroxysteroid (17-beta) dehydrogenase 4. 3-hydroxyacyl-CoA dehydrogenase type-2 (Homo sapiens), Q99714. Potency, µM (highest dose often 57.1 µM), without a hit: top-dose activity change, negative = inhibition, most hits filed as inhibitors. actives 7.6% (n = 75,000). recombinant HSD17B10, NADH fluorescence kinetic;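 further: the protocol describes HADH2 (HSD17B10) and not the HSD17B4 of the title; potency means the concentration at half of the fitted maximal effect; on the % scale 0 is the no-effect control and ±100 the full control effect; nearly all actives have a fitted effect of over 70% in size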
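Activity followed as NADH fluorescence increase (ex 360, em 450 nm) every 30 seconds for 4 min, using final 90 uM beta-hydroxybutyryl CoA and 1 mM NAD+. Recombinant His-tagged enzyme, 20 nM, pH 9.0 Tris buffer, 15 min compound preincubation.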
The depositor's hits bear a star; i = inactive; ? = inconclusive; . = no result given; ! = a repeat was not active; [ ] = remark or other dose. Unless noted, the call rests on the fitted dose curve; in most records, active means well fitted curve in the direction sought with a large enough effect; inconclusive means small, poorly fitted or top-dose-only effect, or another doubt; inactive means no such curve, though single readings can be large; an effect the other way counts as inactive or inconclusive.

SMILES	HADH2 inh	4-MU autofl	AID923	A350 autofl	Bst PK mod	HSD17B inhib
COC(=O)c1c(C(=O)OC)c2cc(C)ccn2c1Cl	1%	8.8e-08M*	4%	7.8e-08M*	.	?
CCOc1ccccc1NC(=O)CN(C)S(=O)(=O)c1ccc(OC)c(C)c1	1%	?	0%	1.3e-08M*	>57	-11%
Cc1ccc(-c2nn(-c3ccccc3)cc2/C=C(\C#N)c2cccc(C#N)c2)o1	41%	2e-08M*	19%	2.5e-08M*	>57	-9%
Cc1cc(=O)oc2cc(O)ccc12	2.5µM*	1.6e-05M*	21%[25.7 µM]	1.5e-05M*	.	10µM*
O=C(O)[C@H]1CCc2ccc3ccccc3c2[C@H]1c1cccc2ccccc12	6%[11.4 µM]	i	-1%[11.5 µM]	i	.	2%[11.4 µM]
O=C(O)[C@H]1C[C@@H](CP(=O)(O)O)CCN1	10%	.	-3%	.	.	-6%
O=C(c1ccco1)N1CCC2(CCCN(c3ncccn3)C2)CC1	-6%	i	1%	i	.	-25%
Oc1ccc(/C=C\c2cc(O)cc(O)c2)cc1	13µM*	1.2e-08M*!	-2%	1e-08M*!	.	25µM*
CC(C)Cc1nc2oc3c(NCc4cccnc4)ncnc3c2c2c1CCC2	-5%	i	-2%	?	>57	16µM*
COc1ccccc1CN1CCC2(CC1)CCN(C(=O)c1cccc(F)c1)CC2	6%	i	3%	i	.	3%
CC(C)(C)OC(=O)N[C@@H](Cc1ccccc1)c1nnc(S(=O)(=O)Cc2ccccc2)o1	1.3µM*	i	-1%	i	>57	-13%
Cc1[nH]n2c(=O)c3c(nc2c1-c1ccccc1)CCC3	-9%	i	0%	i	>57	32µM*
S=C(S)NCCN1CCNCC1	3.2µM*	i	-3%[11.5 µM]	i	.	-12%[11.4 µM]
COc1ccc(-c2ccc(S(=O)(=O)N3CCOCC3)cc2)cc1	?	i	0%	i	>57	25µM*
CC(c1ccccc1F)n1cc(C(=O)NCCc2ccco2)nn1 (centres undefined)	1%	?	2%	1.3e-08M*	>57	1%
O=C(CCN1C(=O)C2C3C=CC(C3)C2C1=O)Nc1c(F)cc(F)cc1Br (centres undefined)	2%	1.2e-08M*	2%	1.2e-08M*	>57	0%
C/C(CCC(=O)OC[C@@H]1O[C@H](C#Cc2ccccc2)C=C[C@@H]1Oc1ccc(C)cc1)=N/OC[C@@H](O)COCc1ccco1	12%[11.4 µM]	.	2%[11.5 µM]	.	.	1%[11.4 µM]
CCOCCn1c(CN2CCC(C)CC2)nc2c1c(=O)n(C)c(=O)n2C	?	.	10%	.	.	13µM*
O=S(=O)(C[C@H](O)C(Cl)(Cl)Cl)NNc1ccccc1	-1%[11.4 µM]	i	3%[11.5 µM]	i	.	0%[11.4 µM]
O=C(c1ccc(Cl)c(Cl)c1)N1CCOCC1	20%	i	0%	i	i	16%
O=C(Cn1nc(Cl)nc1Cl)c1cc2ccccc2oc1=O	?	1.8e-07M*	4%	2.4e-07M*	>57	25µM*
O=C(/C=C/Nc1ccc(F)cc1)c1ccco1	-11%	?	7%	?	3.7*	-5%
O=S(=O)(NCCSc1nnc(-c2ccco2)n1-c1ccccc1)c1ccccc1	-4%	.	-2%	.	.	1%
Cn1c(=O)c2c(nc(Cc3ccccc3)n2CC(=O)O)n(C)c1=O	7%[11.4 µM]	i	-3%[11.5 µM]	i	.	6%[11.4 µM]
CC1(C)S[C@@H]2[C@H](NC(=O)[C@@H](NC(=O)N3CCNC3=O)c3ccccc3)C(=O)N2[C@H]1C(=O)O	-16%[25.6 µM]	i	-1%[25.7 µM]	?	.	2%[25.6 µM]
N#Cc1nc(COc2ccccc2F)oc1NCc1ccc(F)cc1	-16%	.	3%	.	.	-7%
CC(=O)SC[C@@H](Cc1ccccc1)C(=O)NCC(=O)OCc1ccccc1	1%[25.6 µM]	?	1%[25.7 µM]	?	.	4%[25.6 µM]
O=C1C2C3C=CC(C2C(=O)N1CN1CCOCC1)C1C2C(=O)N(CN4CCOCC4)C(=O)C2C31 (centres undefined)	-7%[11.4 µM]	i	-3%[11.5 µM]	i	.	-6%[11.4 µM]
COc1cc(S(=O)(=O)N2CCN(Cc3ccc4c(c3)OCO4)CC2)c(C)cc1C	-3%	.	2%	.	.	8%
